Screens (PubChem BioAssay)
PAFAH1B2 FP inh – PAFAH1B2 (human) inhibition; P68402; recombinant PAFAH1B2, FP-rhodamine activity probe, fluorescence polarization; inhibition, % at 3.39 µM; hit rate 1.2% among 340,000;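 active = inhibition above the mean of all tested compounds plus 3 SD, cut at about 24% in these data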;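 also: 0% = enzyme with DMSO and 100% = wells lacking PAFAH1B2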
pPAFAH inh – pPAFAH (human) enzyme inhibition; hit rate 1.5% among 330,000; inhibition, % at 3.39 µM; recombinant pPAFAH, FP-rhodamine probe fluorescence polarization; AID 463082;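 active = inhibition above the mean inhibition across the screen plus 3 SD, cut at about 25% in these data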;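 also: inhibitors block binding of the rhodamine activity-based probe so polarization drops; 0% = enzyme with DMSO and 100% = wells lacking pPAFAH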
Target sequence (Q13093 whole entry, looked up): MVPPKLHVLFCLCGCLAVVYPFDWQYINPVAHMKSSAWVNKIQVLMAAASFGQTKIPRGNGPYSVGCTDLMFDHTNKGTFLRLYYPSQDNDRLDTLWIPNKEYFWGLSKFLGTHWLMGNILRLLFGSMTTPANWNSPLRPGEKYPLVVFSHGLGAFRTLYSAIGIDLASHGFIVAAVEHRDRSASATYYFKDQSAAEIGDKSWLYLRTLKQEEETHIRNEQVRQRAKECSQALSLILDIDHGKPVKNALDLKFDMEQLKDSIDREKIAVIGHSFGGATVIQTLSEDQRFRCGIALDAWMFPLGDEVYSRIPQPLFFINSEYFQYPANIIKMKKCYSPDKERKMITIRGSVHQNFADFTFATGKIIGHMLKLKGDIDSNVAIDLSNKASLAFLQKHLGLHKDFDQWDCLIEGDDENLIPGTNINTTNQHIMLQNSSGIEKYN
ZTA counter – counter-screen for EBNA-1 inhibitors: inhibitors of Epstein-Barr virus ZTA; ZTA-DNA binding, fluorescence polarization; AID 2234; inhibition, % at 11 µM; P03206; hit rate 0.15% among 320,000; in the data active = inhibition above about 33%
PAFAH1B3 inh – inhibitors of human PAFAH1B3; Q15102; recombinant PAFAH1B3, FP-rhodamine probe, fluorescence polarization; inhibition, % at 3.39 µM; hit rate 0.28% among 340,000;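 active = inhibition above the screen-wide average of all tested compounds plus 3 SD, cut at about 25% in these data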;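 also: 0% = enzyme with DMSO only and 100% = wells lacking PAFAH1B3 protein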
EBNA-1 inh – blocks EBNA-1 binding to DNA; EBNA-1 DNA binding, fluorescence polarization; inhibition, % at 14.8 µM; hit rate 0.34% among 300,000; AID 1950; in the data active = inhibition above about 28%
PAFAH2 FP inh – inhibitors of human PAFAH2. Q99487. recombinant PAFAH2, FP-rhodamine activity probe, fluorescence polarization. inhibition, % at 3.39 µM. hit rate 0.99% among 340,000;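 active = inhibition above the mean over all tested compounds plus 3 SD, cut at about 30% in these data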;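 also: inhibitors block probe labeling of enzyme so polarization drops; 0% = enzyme with DMSO and 100% = wells lacking PAFAH2 protein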
pPAFAH confirm – confirmation of human plasma PAF acetylhydrolase (pPAFAH) inhibitors | shares compounds with pPAFAH inh | recombinant pPAFAH, FP-Rh probe fluorescence polarization | inhibition, % at 3.39 µM | hit rate 72% among 2,300;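 active = mean inhibition of the triplicate above the hit cutoff set for the earlier primary screen, cut at about 25% in these data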;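 also: 0% = enzyme with DMSO and 100% = wells lacking pPAFAH enzyme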
Starred values were filed as active, the others as inactive; · = no result given. The list is not random: actives were taken first. Their share in the collection is about 2.9%.

SMILES	PAFAH1B2 FP inh	pPAFAH inh	ZTA counter	PAFAH1B3 inh	EBNA-1 inh	PAFAH2 FP inh	pPAFAH confirm
CC(=O)OCCCNc1cc(SCc2ccco2)c2nonc2c1[N+](=O)[O-]	-1	39*	-25	3	9	13	3
Cc1ccc(NC(=O)c2cc3c(=O)oc4ccc(C)cc4c3s2)nc1	·	66*	12	·	3	·	6
Cc1ccccc1NC(=O)c1sc2nc3c(c(-c4ccco4)c2c1N)CCC3	5	36*	18	5	4	9	24
Nc1c(C(=O)NC2CCCC2)c2nc3ccccc3nc2n1/N=C/c1ccco1	0	6	-7	10	5	1	·
C=CCOc1ccc(C(=O)c2ccccc2)c(OCC(=O)NC2(C#N)CCCC2)c1	-3	35*	11	1	-6	6	20
CCOc1cc(CNc2ccc(O)cc2)cc(Br)c1OCc1ccccc1F	6	43*	-1	18	3	8	20
CCCCN(CC(=O)NCc1ccc(F)cc1)C(=O)c1ccco1	3	1	-13	-1	0	0	·
COc1ccc(C(=O)C2CCCN(S(=O)(=O)c3ccccc3F)C2)c(C)c1 (centres undefined)	6	0	-10	13	-1	2	·
COCc1ccc(C(=O)NC2CCCc3c2cnn3-c2cc(C)cc(C)c2)s1 (centres undefined)	-2	·	·	4	·	-4	·
Cc1ccc(S(=O)(=O)NCc2ccc(C(=O)N3CCN(c4ccccn4)CC3)cc2)cc1	-5	9	-12	-6	4	0	·
O=C(Cn1c2ccccc2c2nc3n(c(=O)c21)CCS3)Nc1ccccc1C(F)(F)F	4	-1	2	0	-9	-4	·
CCNC(=O)NC(=O)COC(=O)c1cccc(NS(=O)(=O)/C=C/c2ccccc2)c1	1	4	-4	-8	-3	4	·
CCc1ccc(O)c(N=Cc2ccccc2O)c1	2	13	8	6	8	9	·
Cc1ccc(/C(O)=C2/C(=O)C(=O)N(CC(=O)O)C2c2ccc([N+](=O)[O-])cc2)cc1 (centres undefined)	7	37*	14	6	-5	1	5
Oc1ccc(-c2cn3c(n2)SCC3)cc1O	5	56*	4	12	1	23	21
O=C(COC(=O)/C=C/c1ccc([N+](=O)[O-])cc1)NCc1ccco1	2	6	2	9	5	13	·
CN(C)c1ccc(N2C(=O)CC(Nc3ccc(N4CCOCC4)cc3)C2=O)cc1 (centres undefined)	-1	7	3	-8	2	6	·
O=C(NNS(=O)(=O)c1ccc(Cl)cc1)c1cc(-c2ccccc2)n[nH]1	6	6	6	3	-5	-1	·
COc1cc(C2C(C#N)=C(N)OC3=C2C(=O)CCC3)c([N+](=O)[O-])cc1OC (centres undefined)	12	38*	0	27*	-4	26	11
O=C(CCCn1c(=O)oc2ccccc21)NC1CCCCCC1	·	4	-12	·	2	·	·
O=C(CN1CCN(S(=O)(=O)c2ccccc2)CC1)NC1CC1	6	-3	-10	3	2	-9	·
COc1ccccc1C(=O)NCC(=O)OCC(=O)Nc1ccc2[nH]c(=O)[nH]c2c1	3	39*	-7	3	2	-5	1
CCN1CCN(C(=S)Nc2ccsc2C(=O)OC)CC1	4	60*	-11	7	-14	0	4
CCCOC(=O)c1cc(-c2ccc(/C=C3/C(=O)N(C)C(=O)C(C#N)=C3C)o2)ccc1Cl	7	58*	-1	7	8	11	26*
Cc1nc(-c2ccccc2)sc1C(=O)Nc1ccc(S(N)(=O)=O)cc1	4	46*	9	1	9	4	-7
O=S(=O)(Nc1nc(-c2sccc2Cl)cs1)c1cc(Cl)ccc1Cl	4	47*	3	0	26	42*	51*
CC(C)=CCC/C(C)=C/CNC(=O)C[C@H]1C[C@H](C(=O)N2CCCCC2)[C@@]2(C)c3[nH]c4cc(CCC(=O)N(C)C)ccc4c3CCN2C1=O	5	55*	·	7	·	10	42*
CC1=C(/C=C/C(C)=C/C=C/C(C)=C/C(=O)Nc2ccc(O)cc2)C(C)(C)CCC1	8	54*	-13	2	·	-1	53*
